The list is not random: actives were taken first. Their share in the collection is about 2.9%.
TSHR antagonist: human thyrotropin receptor antagonism; P16473; TSHR-expressing cells, TSH-stimulated cAMP HTRF, 2 h; active compounds read low; activity change, negative = inhibition, % at 11.5 µM; actives 0.2% (n = 330,000);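 active = activity change below a set negative limit, meaning inhibition stronger than a set level, cut at about -70% in these data; inconclusive = activity change between two set negative limits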; also: % is scaled to controls: 0 for no effect and ±100 for the full control effect
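Competitive HTRF cAMP read-out (cryptate anti-cAMP antibody, cAMP-d2; 30 min, room temperature) in freshly harvested TSHR cells. Compounds added before TSH at EC80 (4nM final), followed by 2 hours' incubation at 37 deg C.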
D3 antag: blocks the human D3 dopamine receptor | P35462 | D3R cells, DiscoveRx beta-arrestin luminescence, antagonist mode; active compounds read low | max response, negative = inhibition, % | actives 2.5% (n = 360,000) | AID 652054; in the data active = max response below about -50%; inconclusive = no clear call, values can overlap the other calls; also: % is scaled to controls: 0 for no effect and ±100 for the full control effect
Target sequence (P35462 whole entry, looked up): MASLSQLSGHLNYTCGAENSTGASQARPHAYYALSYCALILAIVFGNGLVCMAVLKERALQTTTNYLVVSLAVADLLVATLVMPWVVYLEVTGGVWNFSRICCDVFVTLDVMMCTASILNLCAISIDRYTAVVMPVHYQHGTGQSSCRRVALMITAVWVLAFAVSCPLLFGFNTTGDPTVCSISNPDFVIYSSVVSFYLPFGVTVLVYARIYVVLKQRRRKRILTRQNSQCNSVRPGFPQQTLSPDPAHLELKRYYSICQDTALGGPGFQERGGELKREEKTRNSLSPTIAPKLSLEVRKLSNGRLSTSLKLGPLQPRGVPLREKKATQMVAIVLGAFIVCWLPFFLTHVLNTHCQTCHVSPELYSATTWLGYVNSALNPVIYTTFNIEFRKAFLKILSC
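Cells expressing the human receptor were seeded at 1500 cells/well, incubated overnight at 37 degrees C in 5% CO2, then exposed to library compounds with dopamine controls for 90 minutes at 37 degrees C before luminescent detection.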
D3 ag: activates the human D3 dopamine receptor; AID 652048; D3R DiscoveRx beta-arrestin cells, luminescence, 90 min; max activation, %; actives 0.58% (n = 410,000); in the data active = max activation above about 30%; also: 0% is about no effect
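Cells at 1500/well, incubated overnight, then treated with pinned compounds (dopamine as control) for 90 min at 37 degrees C. DiscoveRx reagent added for 30 - 60 minutes at room temperature; luminescence read.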
B2AR arrestin: recruits beta-arrestin to the human beta2-adrenergic receptor. P07550. beta-arrestin recruitment to beta2AR, cell-based reporter. Potency, µM (doses to about 46.1 µM), for the others: at the top dose activation, most hits filed as activators. actives 0.02% (n = 330,000). AID 492947; active = well fitted activation curve with a large enough effect; inconclusive = small, poorly fitted or top-dose-only effect;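 also: potency is read from the fitted curve at half-maximal effect; 0% = DMSO controls and full agonism = EC100 isoproterenol or metaproterenol; nearly all actives have a fitted effect of over 65% in size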
An asterisk follows results filed as active.

Results for OCCN(CCO)CCO ?
D3 ag: 6.3

How did Cc1cccc(Cc2cnc[nH]2)c1C do in these assays?
D3 ag: 5.1

Results for O=C(c1ccc(CNS(=O)(=O)c2ccc(Br)cc2)cc1)N1CCC2(CC1)OCCO2 ?
TSHR antagonist: -3.6; D3 antag: -0.1; D3 ag: 2.7; B2AR arrestin: -0.7%

Results for C=CCN=C=S ?
D3 ag: -14.9

What do the screens show for `COc1cccc(N2CCN(Cc3ccc(Cl)cc3)CC2)c1`?
TSHR antagonist: -7.9; D3 antag: -93.6*; D3 ag: -39.0; B2AR arrestin: -1.3%

What do the screens show for `COc1cccc(N2CCN(Cc3cccc(Cl)c3)CC2)c1`?
TSHR antagonist: -5.3; D3 antag: -73.9*; D3 ag: -59.3; B2AR arrestin: -0.9%

What do the screens show for `Cc1ccc(C2CC3CCC(C2)N3Cc2ccccc2F)cc1` (stereo unspecified)?
TSHR antagonist: 9.7; D3 antag: -81.7*; D3 ag: -9.2; B2AR arrestin: 0.4%

Results for Oc1ccc2c3c1O[C@H]1[C@@H](O)C=C[C@H]4[C@H](C2)NCC[C@@]341 ?
D3 ag: 9.5

Results for Clc1cccc(Cl)c1CN1CCN(c2ccccc2)CC1 ?
TSHR antagonist: -9.3; D3 antag: inconclusive; D3 ag: -13.5; B2AR arrestin: 0.3%

Results for Cc1oc(-c2ccc(Cl)cc2)nc1CN1C(=O)CN=C(c2ccccc2)c2cc(Cl)ccc21 ?
D3 ag: 0.7

How did CCCN(CCC)[C@@H]1CCc2ccc(O)cc2C1 do in these assays?
TSHR antagonist: -9.2

What do the screens show for `COc1cc(CN2CC=C(c3ccc(F)cc3)CC2)cc(OC)c1`?
TSHR antagonist: 15.4; D3 antag: -87.5*; D3 ag: -23.8; B2AR arrestin: -0.9%

What do the screens show for `COc1ccc(C)cc1NC(=O)c1cccn(Cc2cccc([N+](=O)[O-])c2)c1=O`?
D3 ag: -15.2

How did COc1ccc(CN2CCN(Cc3ccccc3)CC2)c(OC)c1 do in these assays?
TSHR antagonist: 3.6; D3 antag: -112.7*; D3 ag: -37.4; B2AR arrestin: -0.9%

What do the screens show for `CCCN1CC[C@@H]2c3cc(O)ccc3CC[C@@H]21`?
TSHR antagonist: -8.6; D3 antag: 10.3; D3 ag: 51.0*; B2AR arrestin: 0.0%

Results for Cc1[nH]c2ccc(OC(F)(F)F)cc2c1CCNCc1cccc([N+](=O)[O-])c1 ?
TSHR antagonist: -3.9; D3 antag: -63.7*; D3 ag: -18.6; B2AR arrestin: 0.0%

How did CC(C)NCC(O)c1ccccc1Cl (stereo unspecified) do in these assays?
D3 ag: 4.9

How did O=C(CN1CCOCC1)c1cccc2ccccc12 do in these assays?
TSHR antagonist: -9.0; D3 antag: -55.2*; D3 ag: -6.8; B2AR arrestin: 4.4%

What do the screens show for `Cc1ccc(S(=O)(=O)Nc2cc(C(=O)N3CCC4(CC3)OCCO4)ccc2N2CCCCC2)cc1`?
TSHR antagonist: 13.8; D3 antag: -54.4*; D3 ag: -7.1; B2AR arrestin: -0.5%

What do the screens show for `COc1nc2ccccc2nc1N1CCN(C)CC1`?
TSHR antagonist: 24.9; D3 antag: -83.4*; D3 ag: -1.5; B2AR arrestin: -0.4%

Results for CC(C)(C)c1ccc(O)c(CN2CCN(c3ccccc3)CC2)c1 ?
TSHR antagonist: 23.9; D3 antag: -71.0*; D3 ag: -6.9; B2AR arrestin: -0.4%

What do the screens show for `Cc1ccc(O)c(C(=O)c2cc(C(=O)NCc3ccccc3)c(=O)n(Cc3ccccc3)c2)c1`?
TSHR antagonist: 7.7; D3 antag: -68.6*; D3 ag: -24.1; B2AR arrestin: 0.1%

How did OC(CN1CC=C(c2ccccc2)CC1)c1ccccc1 (stereo unspecified) do in these assays?
TSHR antagonist: -1.5; D3 antag: -21.0; D3 ag: 21.1; B2AR arrestin: -0.2%

Results for C[CH2][Hg][S]c1ccccc1C(=O)O ?
D3 antag: -64.2*; D3 ag: -41.4

What do the screens show for `O=C(c1cccc2ccccc12)C1CCCN(C2CCC2)C1` (stereo unspecified)?
TSHR antagonist: 4.1; D3 antag: -51.1*; D3 ag: -16.9; B2AR arrestin: -0.3%

Results for CN1CCCC(C(=O)c2ccccc2)C1 (stereo unspecified) ?
TSHR antagonist: -1.9; D3 antag: -21.8; D3 ag: 16.3; B2AR arrestin: -1.2%

What do the screens show for `O=S(=O)(O)C(F)(F)C(F)(F)C(F)(F)C(F)(F)C(F)(F)C(F)(F)C(F)(F)C(F)(F)F`?
D3 ag: -14.7

Results for C[C@@H]1O[C@@H](O[C@@H]2C=C3CC[C@@H]4C(CC[C@]5(C)[C@@H](c6ccc(=O)oc6)CC[C@]45O)[C@@]3(C)CC2)[C@H](O)[C@H](O)[C@H]1O (stereo partly specified) ?
TSHR antagonist: -78.2*; D3 antag: 113.1; D3 ag: 36.2*; B2AR arrestin: -0.9%

How did CCN(CC)CCSc1nc2ccccc2c(=O)n1-c1ccc(Cl)cc1 do in these assays?
D3 ag: -19.3

What do the screens show for `Cc1cc(OCC(=O)N2CCN(CCc3ccccn3)CC2)cc(C)c1Cl`?
D3 ag: 7.3

Results for CN1CCN(c2ccc([N+](=O)[O-])c(N)c2)CC1 ?
TSHR antagonist: 8.4; D3 antag: -24.8; D3 ag: 2.4; B2AR arrestin: 0.1%

What do the screens show for `Cc1cc(Cl)ccc1OCC(=O)O`?
TSHR antagonist: 1.1; D3 antag: -110.1*; D3 ag: -87.5; B2AR arrestin: -0.3%

How did C=CCn1c(O)c(N=Nc2c(C)n(C)n(-c3ccccc3)c2=O)c(=O)[nH]c1=S do in these assays?
TSHR antagonist: -0.4; D3 antag: -57.2*; D3 ag: -13.5; B2AR arrestin: -0.3%

What do the screens show for `O=C1CC(c2ccc(Br)cc2)c2c(c3ccccc3oc2=O)O1` (stereo unspecified)?
D3 ag: 51.3*

Results for Fc1cccc(CN2CCN(c3ccc(Cl)cc3)CC2)c1 ?
TSHR antagonist: -7.0; D3 antag: -71.5*; D3 ag: 0.7; B2AR arrestin: 0.3%

Screening results deposited in PubChem by National Center for Advancing Translational Sciences (NCATS).
